The whole screen tested about 190,000 compounds, of which about 130 (0.068%) were called active. The sample as a whole holds a higher share of actives than the screen did. Values without a mark were called inactive. Cut-off read from the data, not from the text of the source: active = inhibition above about 40%; inactive = the rest.

Usually inhibition stands for the relative decrease from the control value, in per cent.

For the test, the target named is ATP-dependent translocase ABCB1 (Homo sapiens) (UniProt P08183). Description: blockers of ABCB1-mediated dye efflux – cell-based, multiplex, flow cytometry, ABCG2 counter-screen, primary screen (AID 1326).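 Note: 0% = vehicle and 100% = reference inhibitor; higher value means more JC-1 retained so stronger ABCB1 efflux block.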 The note with it: CCRF-Adr cells, JC-1 efflux, at 6.6 µM, hits give high values. On the technique in general: Flow cytometry measures light scatter and fluorescence of single cells or particles in a stream.
ATP-dependent translocase ABCB1 (Homo sapiens), sequence (P08183 whole entry, looked up): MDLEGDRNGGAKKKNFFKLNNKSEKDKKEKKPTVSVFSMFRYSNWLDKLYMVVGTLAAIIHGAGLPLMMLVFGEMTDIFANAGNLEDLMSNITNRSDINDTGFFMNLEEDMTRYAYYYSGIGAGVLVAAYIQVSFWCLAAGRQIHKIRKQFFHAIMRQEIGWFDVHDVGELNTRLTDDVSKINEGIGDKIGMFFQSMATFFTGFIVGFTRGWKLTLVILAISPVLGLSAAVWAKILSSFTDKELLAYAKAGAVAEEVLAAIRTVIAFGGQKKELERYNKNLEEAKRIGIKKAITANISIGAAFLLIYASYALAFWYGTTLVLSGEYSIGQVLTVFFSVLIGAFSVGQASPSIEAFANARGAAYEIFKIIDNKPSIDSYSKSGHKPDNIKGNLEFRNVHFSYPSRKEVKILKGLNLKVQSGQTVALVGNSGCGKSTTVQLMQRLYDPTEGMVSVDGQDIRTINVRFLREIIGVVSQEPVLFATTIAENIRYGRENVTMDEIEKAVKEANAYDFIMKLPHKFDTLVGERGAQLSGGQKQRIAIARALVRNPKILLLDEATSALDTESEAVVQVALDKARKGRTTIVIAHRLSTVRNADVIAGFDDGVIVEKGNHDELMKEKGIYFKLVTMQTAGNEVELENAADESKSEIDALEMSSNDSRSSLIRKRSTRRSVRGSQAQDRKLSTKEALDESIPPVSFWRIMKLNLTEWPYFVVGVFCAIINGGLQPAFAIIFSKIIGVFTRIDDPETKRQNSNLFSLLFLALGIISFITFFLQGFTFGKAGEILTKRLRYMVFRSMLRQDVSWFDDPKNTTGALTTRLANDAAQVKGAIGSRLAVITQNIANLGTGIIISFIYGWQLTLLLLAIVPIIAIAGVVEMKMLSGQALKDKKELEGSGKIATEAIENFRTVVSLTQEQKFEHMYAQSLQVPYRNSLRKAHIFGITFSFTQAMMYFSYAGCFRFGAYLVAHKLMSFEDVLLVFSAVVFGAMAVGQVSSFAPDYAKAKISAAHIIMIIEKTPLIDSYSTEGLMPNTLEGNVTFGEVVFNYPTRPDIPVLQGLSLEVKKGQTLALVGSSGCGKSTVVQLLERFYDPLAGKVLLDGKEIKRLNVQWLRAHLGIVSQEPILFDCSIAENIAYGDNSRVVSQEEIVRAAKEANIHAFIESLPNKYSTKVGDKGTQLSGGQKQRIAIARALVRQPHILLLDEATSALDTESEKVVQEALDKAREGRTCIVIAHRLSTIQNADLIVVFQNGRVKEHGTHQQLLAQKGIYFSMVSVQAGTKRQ
Regarding `CCCCN1C(=S)NC[C@@H]1C(C)CC` (stereo not given in full), the inhibition is 0.02%.
As for `COc1ccc(Cl)cc1NC(=O)C(C)N1CCc2ccccc21` (stereo not given), the inhibition was 0.39%.
As for `COc1cc(CNC2CCCC2)c(Br)cc1OCc1ccccc1`, the inhibition is 0.98%.
Then `CCc1nnc(NC(=O)CSc2nnnn2-c2cccc(C(C)=O)c2)s1`, with 0.21%.
Then `Cc1ccc(SCCC(=O)OCC(=O)Nc2ncc(Cl)cc2Cl)cc1`, with 0.04%; and `CCn1c(COc2c(C)cccc2C)nnc1SCc1nc2ccccc2c(=O)[nH]1`, with 0.72%; and `Cc1ccsc1C1C(C#N)=C(N)OC2=C1C(=O)CC(C)(C)C2` (stereo not given), with 0.69%.
Then `O=C(N/N=C/c1sc(N2CCCCC2)nc1-c1cccs1)c1cccnc1`, with -0.08%.
`O=S(=O)(c1ccccc1)c1nc(-c2ccccc2F)oc1NCc1cccnc1`: the inhibition was 5.26%.
With `CCOC(=O)C1(C)NC(c2ccco2)C2C(=O)N(c3ccccc3)C(=O)C21` (stereo not given) the figure was 0.47%.
As for `COC(=O)C(C(=O)Nc1cccc(Cl)c1C)C1CCCC1` (stereo not given), the inhibition was -0.03%.
With `CCOC(=O)NC(=O)CSc1nnc(SCCC(=O)O)s1` the figure was 0.52%; with `Cc1cccc(C)c1OCC(O)CN1CCCCC1` (stereo not given), 0.13%; with `C=CCn1c(SCCOc2ccc(OC)cc2)nnc1C(NC(=O)c1ccc(OC)cc1)C(C)C` (stereo not given), 48.2% (active).
With `N#Cc1c(NC(=O)c2ccc(N3CCOCC3)c([N+](=O)[O-])c2)sc2c1CCCC2` the figure was 0.71%; with `CCC1CCCCN1S(=O)(=O)Cc1ccccc1Cl` (stereo not given), 2.08%; with `Cc1ccccc1NC(=O)c1nn(-c2ccc(F)c(F)c2)ccc1=O`, 0.58%.
With `NC(=O)COC(=O)c1sc2cc(F)ccc2c1Cl` the figure was -0.04%.
Take `c1ccc2c(c1)OCCOCCOCCO2`: the inhibition was 0.51%.
For the compound `COc1cc(C(=O)NCc2nnc(SCC(=O)Nc3nc4ccc(C)cc4s3)o2)cc(OC)c1OC`, the inhibition was -2.31%.
Then `O=C(CCS(=O)(=O)Cc1ccccc1)Nc1ccc2c(c1)OCCO2`, with 0.73%; and `COc1cc(OC)c(C(=O)N2CCCC2)cc1OC`, with 1.33%; and `NS(=O)(=O)c1ccc(CCNC(=O)c2ccc(Cl)cc2[N+](=O)[O-])cc1`, with 1.3%.
Then `C/C(=N\Nc1ncc(Cl)cc1Cl)c1cccs1`, with 0.7%.
With `CN(C)CCOc1ccc(Cl)cc1C(C)(C)C` the figure was 0.53%; with `Cc1c(C(=O)NCCCc2ccccc2)cccc1[N+](=O)[O-]`, 0.92%.
Turning to `O=C(NNC(=S)NC(=O)c1cn(-c2ccccc2)nc1-c1ccccc1)c1ccncc1`, the inhibition is -0.12%.
Then `CC/C(=N\NC(=O)c1ccccc1Cl)c1ccc(Br)s1`, with 1.38%.
Then `O=C(N/N=C/c1ccc([N+](=O)[O-])o1)c1cccc(S(=O)(=O)N2CCOCC2)c1`, with 1.78%; and `O=C(CN(c1cccc(Cl)c1)S(=O)(=O)c1ccccc1)NN=C1CCCC1`, with 0.27%.
With `Cc1c(CCOC(=O)CC23CC4CC(CC(C)(C4)C2)C3)sc[n+]1Cc1ccc([N+](=O)[O-])cc1`, the inhibition is 53.8% (active).
With `CCOCCCn1c(NN)nc2ccccc2c1=O` the figure was 0.54%.
Then `COc1ccc(NS(=O)(=O)c2cc(NC(=O)C3CCCCC3)ccc2N2CCOCC2)cc1`, with 0.89%; and `N=C1C(c2nc3ccccc3s2)=C(O)CN1NC(=O)c1ccc([N+](=O)[O-])cc1`, with -0.23%; and `COC(=O)CC1=NN(c2nc(C)cc(C)n2)C(=O)C1`, with 3.04%.
`CC1=C(C)CC(C(=O)NC(C)CCc2ccccc2)C(C(=O)O)C1` (stereo not given): the inhibition is 0.3%.
With `O=C(CN(C(=O)c1csnn1)c1cccc(F)c1)NCc1ccc(F)cc1` the figure was 1.22%; with `CCC(c1nnnn1C1CCCC1)N(Cc1cccs1)Cc1cc2cccc(C)c2[nH]c1=O` (stereo not given), 6.67%.
Then `CC(C)NC(=O)c1ccc(Cl)cc1Cl`, with -0.21%; and `Cc1nc(S(=O)(=O)c2ccc(Br)cc2)nc2c1CCC2`, with 0.58%; and `O=C1N/C(=N\N=C\c2ccco2)SC1Cc1ccc(F)cc1` (stereo not given), with -0.31%.
Then `Cc1cc(C)cc(C(=O)NC(=S)Nc2ccc3[nH]c(=O)[nH]c3c2)c1`, with -0.17%.
As to `O=C(C1CC1)N1N=C2CCCCC2C1(O)C(F)(F)F` (stereo not given), the inhibition was 0.21%.
Then `O=S(=O)(c1ccc(-c2ccccc2)cc1)N1CCCC1`, with 1.29%; and `Cc1ccccc1OCC(O)CN1CCN(c2ccccn2)CC1` (stereo not given), with 2.19%.
Then `Cc1c(Cl)c([N+](=O)[O-])nn1CC(=O)NCC1CCCO1` (stereo not given), with -0.1%; and `O=C(O)CC(SCC(=O)Nc1ccc(Br)cc1)C(=O)O` (stereo not given), with -0.05%; and `COc1ccc(CCNC(=O)CSc2nc3[nH]ncc3c(=O)n2-c2cccc(C(F)(F)F)c2)cc1OC`, with 0.5%.
With `CC1=CC(=C(C#N)c2nc3ccccc3s2)C=C(C)N1c1ccc(F)cc1F` the figure was -0.7%; with `COCCCNC(NC(=O)c1ccc(OC)cc1)C(Cl)(Cl)Cl` (stereo not given), 0.77%; with `N#Cc1ccccc1NC(=O)c1cccc(COc2ccc(Cl)cc2Cl)c1`, -0.17%.
Take `COc1ccc(S(=O)(=O)N(C)CC(=O)N2CCCC2)cc1Cl`: the inhibition was 1.26%.
Then `Cc1c(CCO)sc[n+]1CC(=O)OC12CC3CC(CC(C3)C1)C2`, with 0.29%.
With `CCCCC(=O)Nc1ccc(C(=O)Nc2cc(C(F)(F)F)ccc2Cl)cc1` the figure was -0.36%; with `C=CCc1cccc2cc(C(=O)NC3CCCC3)c(=O)oc12`, 1.75%; with `COc1ccc(Cl)cc1NC(=O)[C@@H]1CCCN1C(=O)c1cccs1`, 1.1%.
On to `CCn1c(SCC(=O)Nc2nccs2)nnc1-c1ccco1`, for which the inhibition was 0.22%.
Then `CC(C)CCN1CCN(C/C=C/c2ccco2)CC1CCO` (stereo not given), with 0.24%.
Then `Cc1ccccc1CSc1nnc(-c2ccccc2)c(=O)[nH]1`, with 0.19%.
With `O=C(NCCc1ccccc1)C1CCC(Cn2c(=O)c3ccccc3n(Cc3cccnc3)c2=O)CC1` (stereo not given) the figure was 4.02%.
In the case of `CC(=O)N(CN1C(=O)C2C3C=CC(C3)C2C1=O)c1cccc(Cl)c1` (stereo not given), the inhibition was 0.48%.
Then `O=C1CN(C(=O)CN2C(=O)NC3(CCCCC3)C2=O)c2ccccc2N1`, with 0.2%; and `COc1cccc(OC)c1C(=O)OCC(=O)/C(C#N)=C(\C)N`, with 0.08%; and `O=C(O)c1cccc(NC(=O)c2cc(-c3cccc(Cl)c3)nc3ccccc23)c1`, with -0.61%.
Then `CC(C)(C)OC(=O)N1CCC(NC(=O)c2[nH]cnc2C(=O)N[C@@H](Cc2ccccc2)C(=O)OCc2ccccc2)CC1`, with 15.7%; and `CS(=O)(=O)N1CCC(C(=O)N2CCN(c3ccccc3)CC2)CC1`, with 0.86%; and `Cc1cc(C)cc(NC(=O)N2CCCCCCC2)c1`, with 2.76%.
Regarding `CN(C)C(=O)N1CCNCC1`, the inhibition is -0.13%.
On to `CCCNCc1cc(OCC)c(OCC(=O)Nc2ccccc2)cc1Br`, for which the inhibition is 0.07%.
With `CSc1ccccc1NC(=O)Cc1ccc(Br)cc1` the figure was 1.94%; with `S=c1[nH]nc(NCCc2ccccc2)s1`, -0.12%; with `CC1CCCN(CC(O)COc2ccc3c(c2)OCO3)C1` (stereo not given), 0.12%.
Then `O=C(COC(=O)c1ccccc1C(=O)N1CCN(c2ccccc2)CC1)NCc1ccccc1`, with 1.33%; and `COc1ccc(Cn2c(=O)cc(C)[nH]c2=S)cc1`, with 1.2%.
Take `COC(=O)c1c(C(=O)OC)c(-c2cccc(C)c2)n2c1CS(=O)C2` (stereo not given): the inhibition is 0.19%.
With `Cc1ccc(C(=O)N/C(=C/c2cccnc2)C(=O)O)cc1` the figure was 0.02%; with `O=C1c2cccc3c([N+](=O)[O-])ccc(c23)C(=O)N1CC1CCCO1` (stereo not given), 0.98%; with `CCN(CC)CCNS(=O)(=O)c1ccc(/C=C/C(=O)O)cc1`, 0.17%.
Take `CN(C)c1ccc(/C=N/NC(=O)C(O)c2ccc(Br)cc2)cc1` (stereo not given): the inhibition was 0.7%.
Regarding `OC1CSc2nc3ccccc3n2C1` (stereo not given), the inhibition is -0.99%.
Consider `COCC(C)NCc1cc(Br)ccc1OC` (stereo not given), for which the inhibition is 0.42%.
With `CCC(=O)c1ccc(N2CCN(C(=O)c3cc([N+](=O)[O-])ccc3F)CC2)c(F)c1` the figure was 2.09%.
With `CC(=O)Nc1ccccc1OC(C)C(=O)N1CCC(C)CC1` (stereo not given) the figure was 0.05%; with `CN(C)c1ccc(Nc2c3c4c(cccc4n(C)c2=O)C(=O)c2ccccc2-3)cc1`, 13.5%; with `CN1CCN(C(c2cc3cc4c(cc3[nH]c2=O)OCCO4)c2nnnn2C2CCCC2)CC1` (stereo not given), 0.88%.
Then `CN(CC(=O)Nc1ccccc1F)CC(=O)Nc1ccccc1Br`, with -0.22%; and `CCCn1nc(NS(=O)(=O)c2ccccc2)c2cc3cc(C)ccc3nc21`, with 0.68%.
With `COC(=O)c1ccc(OCC(O)CN(CCO)CC(O)Cn2ccc3ccccc32)cc1` (stereo not given), the inhibition was 0.69%.
With `CN1CCN(/N=C/c2ccc(C#N)cc2)CC1` the figure was 1.07%; with `CC(CNC(=O)c1ccc(N)cc1)NC(=O)c1ccc(N)cc1` (stereo not given), -0.82%; with `Cc1ccc(CNC(=O)CCNS(=O)(=O)c2ccc(Br)s2)cc1`, -0.56%.
For the compound `COc1ccc(C(=O)Nc2ccc(N3CCC(C)CC3)cc2)cc1Br`, the inhibition is 1.32%.
With `COc1ccc(C2=NN(C(=O)CCC(=O)O)C(c3cccs3)C2)cc1OC` (stereo not given) the figure was 0.01%; with `Cc1cccc2cc(CN(Cc3cccs3)C(c3nnnn3C3CCCC3)C(C)C)c(=O)[nH]c12` (stereo not given), 61.7% (active).
With `CS(=O)(=O)c1ccc2nc(NC(=O)c3ccc(Cl)nc3)sc2c1` the figure was 0.4%; with `COCCNC(=S)N/N=C/c1c(C)[nH]c2ccccc12`, -0.55%; with `CCn1c(-c2cccnc2Cl)nc2cc(C)c(C)cc21`, 0.26%.
For `Cc1ccc(OCC(O)CN2CCN(CC(O)COc3ccc(C)cc3Cl)CC2)c(Cl)c1` (stereo not given), the inhibition was 77.3% (active).
With `C=CCn1c(SCc2ccc(Cl)c(Cl)c2)nnc1C(CO)NC(=O)c1ccc(OC)cc1` (stereo not given) the figure was 1.4%; with `CC(=O)c1ccc(NC(=O)C(C)NCc2ccc(Cl)cc2)cc1` (stereo not given), 0.85%; with `COC(=O)CCC(=O)N1CCCC(CO)(Cc2ccccc2)C1` (stereo not given), 0.1%.
On to `COc1cccc(NC(=S)NC(=O)c2c(Cl)c(C)nn2C)c1`, for which the inhibition was -0.45%.
Then `COc1cc2[nH]c(=S)n(Cc3ccc(F)cc3)c(=O)c2cc1OC`, with 0.4%.
Consider `Nc1nc(SCC(=O)NN(c2ccccc2)c2ccccc2)n[nH]1`, for which the inhibition was 0.84%.
Then `CSc1ccc(/C=N/NC(=O)c2cccc(Cl)c2)cc1`, with -0.32%.
With `O=S(=O)(Cc1ccccc1)c1nc2ccccc2n1Cc1ccccn1` the figure was 1.49%; with `COc1ccc(C(=O)COC(=O)c2nn(C)c(=O)c3ccccc23)c(OC)c1`, 0.19%.
With `C/C(CC1CC(C)(C)OC1=O)=N/Nc1nc(-c2ccccc2)cs1` (stereo not given) the figure was -0.4%; with `NNc1nc2c(Cl)cccc2s1`, -1.62%; with `Cc1nnc(SCCCCSc2nnc(C)c(=O)[nH]2)[nH]c1=O`, 1.4%.

The values above are taken from PubChem BioAssay AID1326 (NMMLSC, 2008).
